Screens (PubChem)
DAX1 inh-1: inhibitors of DAX1 repression of SF-1 activated StAR promoter; HEK293T StAR-luciferase reporter, SF-1/DAX-1 repression relief; inhibition, % at 6.8 µM; actives 1.1% (n = 370,000);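 active means inhibition above the mean over all tested compounds plus 3 SD, cut at about 3.6% in these data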;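 further: 0% = DAX-1 cells with DMSO and 100% = cells lacking DAX-1 with DMSO; higher inhibition means more luminescence from relief of DAX-1 repression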
DAX1 inh-2: inhibits human nuclear receptor DAX1 | inhibition, % at 6.75 µM | AID 504766 | HEK293 Gal4-DAX1 luciferase reporter, luminescence | P51843 | actives 0.99% (n = 340,000);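 active means inhibition above the mean over all tested compounds plus 3 SD, cut at about 4.2% in these data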;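 further: 0% = DAX1-transfected cells with DMSO and 100% = empty-vector control cells with DMSO; inhibition shows as a rise in luminescence from relieved DAX1 repression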
Target sequence (P51843 207-470 limits assumed): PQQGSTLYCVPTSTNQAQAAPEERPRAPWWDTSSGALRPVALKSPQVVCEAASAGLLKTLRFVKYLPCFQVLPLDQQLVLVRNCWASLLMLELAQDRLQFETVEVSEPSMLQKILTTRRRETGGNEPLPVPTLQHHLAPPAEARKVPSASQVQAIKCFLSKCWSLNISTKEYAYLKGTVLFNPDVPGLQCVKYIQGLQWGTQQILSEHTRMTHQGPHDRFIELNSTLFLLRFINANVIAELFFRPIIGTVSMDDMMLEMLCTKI
ssDAF12 agonist: activates DAF-12 receptor from parasite S. stercoralis | HEK293 ssDAF-12/GRIP1 lit1-tk-luc reporter, luminescence; % of 3 µM dafachronic acid response | activation, % at 6.8 µM | actives 1% (n = 370,000) | AID 652126;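 active means activation above the mean over all tested compounds plus 3 SD, cut at about 0.9% in these data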;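 further: 0% = DMSO-only wells and 100% = 3 µM delta7-dafachronic acid wells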
GAA850 FXN act: activators of GAA850 frataxin (FXN) promoter | actives 0.56% (n = 360,000) | activation, % at 6 µM | HEK293 lucGAA850 FXN promoter luciferase reporter, 24 h; percent of 10 µM SAHA response;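 active means activation above the average of all compounds screened plus 3 SD, cutoff fixed separately per campaign, cut at about 7.5% in these data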;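 further: 0% = DMSO wells and 100% = 10 µM SAHA wells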
hgDAF12 agonist: agonists of H. glycines DAF-12 nuclear receptor; actives 1.8% (n = 370,000); HEK293 GAL4-hgDAF12 UAS-luciferase reporter, agonist luminescence; normalized to butyrate control; activation, % at 6.8 µM; AID 687014;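 active means activation above a cutoff set at the mean of all screened compounds plus 3 SD, cut at about 10% in these data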;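 further: 0% = DMSO wells and 100% = sodium butyrate wells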
hcDAF-12 act: activates DAF-12 receptor from parasite H. contortus; HEK293 hcDAF-12 lit1-tk-luc reporter, luminescence; 0% DMSO, 100% Δ7-dafachronic acid; activation, % at 6.8 µM; actives 1.4% (n = 370,000); AID 652067;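 active means activation above the mean of all tested compounds plus 3 SD, cut at about 5.5% in these data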;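 further: 100% = response to 3 µM Δ7-dafachronic acid high control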
* = called active by the depositor; x = no result given. Only some compounds are listed: those with a hit (about 4.5% of all), similar ones and a draw of the others.

SMILES	DAX1 inh-1	DAX1 inh-2	ssDAF12 agonist	GAA850 FXN act	hgDAF12 agonist	hcDAF-12 act
O=C(Nc1ccccn1)c1ccc(S(=O)(=O)N2CCCCC2)cc1	3.8*	1	0	1	5	2
COC(=O)c1cc(NC(=O)c2cc3ccccc3o2)cc(C(=O)OC)c1	0	0	1	2	-1	3
Cc1nc2cc(C(=O)N3CCN(C(=O)OCc4ccccc4)CC3)ccc2n1C1CCCC1	0	x	-2	x	-2	-2
CCCC[C@@H]1C(=O)N2N=Cc3ccccc3[C@H]2N2N=Cc3ccccc3[C@@H]12	-1	x	-2	x	-1	-2
CC(=O)C1=CCC(c2ccc(Cl)cc2)N(S(=O)(=O)c2ccc(C)cc2)C1 (stereo unspecified)	-2	x	-1	x	-2	-2
N#C/C(=C(\O)Cc1ccccc1)c1nc2ccccc2[nH]1	-1	2	-1	-1	0	-1
CN(C(=O)c1cc(C(=O)N(C)c2ccccc2)cc([N+](=O)[O-])c1)c1ccccc1	-1	4.3*	-2	-1	0	-3
Cc1cccc2c1cnn2C(=O)CCC(=O)NCC(C)c1ccccc1 (stereo unspecified)	-1	-1	-1	0	1	-1
COc1ccc(/C(N)=N/OC(=O)c2ccc3c(c2)OCO3)cc1	0	1	-1	2	6	6.0*
Cc1cccc(C2c3[nH]c4ccccc4c3CCN2C(=O)Cc2nc(-c3ccccc3)n[nH]2)n1 (stereo unspecified)	0	0	0	-2	-1	2
COc1ccc(NC(=O)CSc2nnc(-c3ccc(F)cc3)o2)cn1	4.0*	2	0	2	9	1
O=C(NCCc1ccc(Cl)cc1)c1ccc2ccccc2n1	0	0	-1	4	5	6.0*
CC(C)OC(=O)CSc1nnc(-c2ccc(C(C)(C)C)cc2)n1N	1	5.0*	-1	0	3	0
CCN(CC)c1ccc(NC(=O)/C=C\c2ccccc2Cl)cc1	1	1	-2	1	7	-1
COc1cccc(NC(=O)c2ccccc2Br)c1	1	2	-1	2	11*	1
O=C1Nc2ccccc2C1=Nc1cccc([N+](=O)[O-])c1	0	1	0	0	0	1
C=CCn1c(NCc2ccccc2O)nc2ccccc21	0	0	-1	1	1	-1
O=S(=O)(NCc1ccccn1)c1ccccn1	0	2	-1	-1	-2	0
Fc1c(F)c(F)c(N/N=C/c2c[nH]c3ccccc23)c(F)c1F	0	0	-1	7	-2	6.3*
COc1ccc(C(=O)N[C@H](C(=O)Nc2nc3ccccc3[nH]2)C(C)C)cc1	1	2	0	5	13*	3
NC(=O)CCCn1c(C(=O)c2ccc(Cl)cc2)c2ccc(C(F)(F)F)cc2[n+]1[O-]	0	0	1.2*	2	-1	5
O=C1N=C(N2CCOCC2)S/C1=C1\C(=O)N(Cc2ccccc2)c2ccccc21	0	4.4*	-1	3	4	1
CC(C)c1ccc(NC(=O)NC2CC3CCC(C2)N3Cc2cccs2)cc1 (stereo unspecified)	-1	-1	-1	1	-2	-2
Cn1cc(C2(C)CCOc3ccccc32)c2ccccc21 (stereo unspecified)	2	x	0	x	4	1
O=C(O)c1cc(=O)c2ccccc2[nH]1	0	3	1.5*	3	5	6.4*
SMILES	DAX1 inh-1	DAX1 inh-2	ssDAF12 agonist	GAA850 FXN act	hgDAF12 agonist	hcDAF-12 act
Cc1ccc(-n2nnnc2SCn2nnc3ccccc3c2=O)cc1	0	2	0	2	13*	1
CCN(CC)c1ccc(NC(=S)Nc2ccc(F)cc2)cc1	2	0	-1	4	12*	0
Clc1ccc([C@H]2OC[C@@]3(CNCC4CC4)CS[C@H](c4ccc(Cl)cc4)N23)cc1	1	x	-1	x	0	-1
Cc1cccc(C)c1NC(=O)COC(=O)C1C2CC3OC(=O)C1C3C2 (stereo unspecified)	0	5.2*	-1	0	-1	0
NC(N)=N/N=C/c1ccc(OCc2ccc(Cl)cc2)cc1	1	-1	-1	4	13*	-1
O=C(Nc1cccc(F)c1)OCCCN1CCC2(CCC(c3ccccc3)CC2)C1 (stereo unspecified)	0	x	-1	x	1	-1
CN(c1ccc(OC(=O)c2ccc(-n3cncn3)c([N+](=O)[O-])c2)cc1)S(=O)(=O)c1ccccc1	0	1	-1	-1	-2	2
CCOc1ccc(C(=O)Nc2cc(C)ccn2)cc1	3.6*	-3	1	-3	7	4
CCC(=O)Nc1cccc(NC(=S)NC(=O)c2ccccc2)c1	1	-1	-1	3	13*	3
O=C1c2ccccc2NC(c2ccc(Cl)cc2Cl)N1O (stereo unspecified)	0	1	-1	-1	2	2
Oc1ccc(Br)cc1-c1cc(-c2ccc(Cl)cc2)n[nH]1	0	0	0	1	6	4
Cc1cccc(Nc2nnc(SC/C(O)=C(\C#N)c3nc4ccccc4[nH]3)s2)c1C	0	1	1.0*	-2	2	5
COC(=O)CSc1nnc(-c2cccs2)o1	0	x	-1	x	3	-1
CC(C)(CC(=O)O)CC(=O)Nc1ccc2c(c1)ncn2CCc1ccccc1	0	4.5*	-1	-1	2	-1
Cc1cccc(/C=C/c2ccccc2)n1	2	x	0	4	11*	5
CC(=O)N1CCN(C(=O)C2CCCN(C(=O)c3ccc4c(c3)NC(=O)CS4)C2)CC1 (stereo unspecified)	0	x	-1	x	-3	-2
CCSc1nsc(NC(=O)Nc2ccccc2F)n1	0	1	-1	3	11*	2
CCN(C(=O)Cn1nnc(-c2ccncc2)n1)c1ccccc1	-1	x	-1	x	1	-2
O=C(NCc1ccc(F)cc1)c1c2c(nc3ccccc13)CCC2	4.5*	0	0	0	4	3
CC(C)c1ccc(NC2CCCN(C(=O)CCc3cnn(C)c3)C2)cc1 (stereo unspecified)	-2	2	-1	0	2	0
C/C(=C/c1[nH]c(N)[n+](CC2CC2)c1Cc1ccccc1)Cn1[nH]c(=O)n(-c2ccccc2)c1=O	-1	x	-2	x	-4	-2
